Results as given in PubChem BioAssay (Tox21).
Results filed as inconclusive are left out. The source made the active and inactive calls. Calls follow the shape of the dose curve; as a rule, active = well fitted activation curve with a large enough effect in the repeat runs; inconclusive = weak or mixed curves; inactive = flat fitted curve, though single readings scatter.

Experiment: A CellTox Green Cytotoxicity Assay to monitor cytotoxicity in HEK293 cells - 8 hour (AID 1224884); also: nearly all actives have a fitted effect of over 35% in size
Details: CellTox Green fluorescence; series mostly up to 76.8 µM; cytotoxicity increase: at the top concentration
Text: National Center for Advancing Translational Sciences [NCATS]
NIH Chemical Genomics Center [NCGC]
U.S. Environmental Protection Agency [EPA]
National Institutes of Environmental Health Sciences [NIEHS]
National Toxicology Program [NTP]
Cell-based models are critical for drug discovery. Determining the natural cytotoxic effects resulting from test compounds is an essential research activity. A CellTox Green Cytotoxicity Assay to monitor cytotoxicity in real time of continues cell culture during 40 hours of the compound treatment was used to screen Tox21 10K library compounds in Hek293 cells. CellTox Green Cytotoxicity Assay is a nonlytic, homogeneous, biofluorescent method to measure cytotoxicity in cell culture after experimental manipulation. The assay system uses a proprietary asymmetric cyanine dye that is excluded from viable cells but preferentially stains the dead cell's DNA. […] Viable cells produce no appreciable increases in fluorescence. Therefore, the fluorescence signal produced by the binding interaction with dead cell DNA is proportional to cytotoxicity.
The mixture of Hek293 cell suspension and reagents were dispensed at 600cells/6 ul/well in 1536-well tissue culture treated black solid bottom plates using a Multidrop dispenser. After the assay plates were incubated at a 37 C/5% CO2 incubator for 5 hours, 23 nL of compounds dissolved in DMSO, positive and negative controls was transferred to the assay plate by a pintool work station. The plates were incubated at 37 C for 40 hours. The fluorescence intensity were measured at 0h, 8h, 16h, 24h, 32h and 40h time points using ViewLux plate reader during compound treatment.
% is scaled to controls: 0 for no effect and ±100 for the full control effect.

Structure (SMILES)	cytotoxicity increase
Cc1ccc2c(ccc3ccccc32)c1	12.6% (inactive)
CC(=O)SCc1ccco1	-0.868% (inactive)
O=C(O)C1CCC(C(=O)O)CC1 (stereo not given)	-8.17% (inactive)
CC(O)C1CCCCC1 (stereo not given)	6.22% (inactive)
CNCC[C@@H](Oc1ccccc1C)c1ccccc1	2.29% [at 35.3 µM] (inactive)
CC(C(=O)O)c1ccc(-c2ccccc2)c(F)c1 (stereo not given)	12.6% (inactive)
O=C(c1ccccc1)c1ccc2n1CCC2C(=O)O (stereo not given)	-0.0499% [at 35.3 µM] (inactive)
Cc1cccc(C(C)(C)C)c1O	5.67% (inactive)
CC(C(=O)O)c1ccc(C(=O)c2ccccc2)s1 (stereo not given)	7.13% [at 35.3 µM] (inactive)
NCCCOCCOCCOCCCN	-4.67% (inactive)
CC(C)=CCCC(C)CC=O (stereo not given)	-16.2% (inactive)
Oc1ccc(Sc2ccc(O)cc2)cc1	-11.7% (inactive)
COc1ccc([C@@H]2Sc3ccccc3N(CCN(C)C)C(=O)[C@@H]2OC(C)=O)cc1	-7.28% [at 35.3 µM] (inactive)
COc1ccc(C(C)=O)cc1	-4.65% (inactive)
COC(Cc1ccccc1)OC	-13.1% (inactive)
CCCCCCCCCCCCCCCC(=O)OC/C=C(C)/C=C/C=C(C)/C=C/C1=C(C)CCCC1(C)C	24.6% (inactive)
CC(C)NCC(O)COc1ccc(CC(N)=O)cc1 (stereo not given)	-6.15% (inactive)
NC(N)=N/N=C/c1c(Cl)cccc1Cl	4.79% [at 35.3 µM] (inactive)
O=C(O)/C=C/c1cnc[nH]1	-4.43% (inactive)
CC[C@H](C)[C@H](N)C(=O)O	-1.09% [at 35.3 µM] (inactive)

Structure (SMILES)	cytotoxicity increase
CCCCCCCCCC=O	-11.2% (inactive)
CC(=O)OC/C=C/c1ccccc1	-8.33% (inactive)
NC(=S)N/N=C/c1cccnc1	2.6% [at 35.3 µM] (inactive)
CN(C)CCCOc1nn(Cc2ccccc2)c2ccccc12	-3.99% [at 35.3 µM] (inactive)
NCCCN(CCO)CCO	-13.6% (inactive)
OCCC1CCCCN1 (stereo not given)	-0.0999% (inactive)
O=C=NC1CCC(CC2CCC(N=C=O)CC2)CC1 (stereo not given)	-7.48% (inactive)
CC(=O)c1c(C)c([N+](=O)[O-])c(C(C)(C)C)c([N+](=O)[O-])c1C	-2.33% (inactive)
Cc1ccc(C(=O)C(C)CN2CCCCC2)cc1 (stereo not given)	1.15% [at 35.3 µM] (inactive)
CCOC(=O)C1=C(C)NC(C)=C(C(=O)OC)C1c1cccc([N+](=O)[O-])c1 (stereo not given)	1.28% [at 35.3 µM] (inactive)
COc1ccc(OC)c(OC)c1	-2.56% (inactive)
Oc1ccc(C(O)CNCCCCCCNCC(O)c2ccc(O)c(O)c2)cc1O (stereo not given)	-0.991% [at 35.3 µM] (inactive)
C=C(C)C(=O)OCCOc1ccccc1	13.4% (inactive)
CC(C)(C)C1CCCCC1O (stereo not given)	-10.4% (inactive)
Nc1nc(CC(=O)O)cs1	-8.79% (inactive)
CCCC[C@H]1CN(CC2CCOCC2)C(=O)OC12CCN(C1(C)CCN(C(=O)c3c(C)ncnc3C)CC1)CC2	9.52% (inactive)
COCCOCCOCCOCCOC	-3.26% (inactive)
O=C(NN1CCCC1)NS(=O)(=O)c1ccc(Cl)cc1	-9.63% [at 35.3 µM] (inactive)
CC(C)c1ccccc1C(C)C	0.996% (inactive)
CCCCCCCCCO	-1.7% (inactive)
